Experimental data reported in PubChem BioAssay.
The source made the active and inactive calls.

How the values were obtained:
[1] = system: Plasmodium falciparum Sir2 (PF13_0152, Sir2A); experiment: Plasmodium falciparum Sir2A binding compounds – biochemical, small-molecule microarray, 635 nm fluorescence, primary screen (AID 1098); conditions: fluorescence 635 nm, higher = more signal;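 note: score merges spot fluorescence intensity with its signal-to-noise ratio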
[2] = probe aDKK1 binding to arrayed compounds – biochemical, biotinylated probe, 635/667 nm fluorescence, primary screen (AID 1099); conditions: small-molecule microarray, higher = more signal;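 note: score merges 667nm spot fluorescence with signal to noise across triplicate slides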
[3] = probe aCHRDL2 binding to arrayed compounds – biochemical, biotinylated probe, 635/667 nm fluorescence, primary screen (AID 1100); conditions: small-molecule microarray, higher = more signal
[4] = change in splice reporter luminescence, either direction, cell-based, HEK293, spliceosome inhibition project, primary screen (AID 1101); conditions: HEK293 splicing luciferase reporter, 24 h, higher = more signal, called active from +8 up or from −8 down;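 note: HEK293 cells carrying a splicing-competent luciferase reporter gene; test concentration not given here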
[5] = molecular target: Fibroblast growth factor 10 (Homo sapiens) (UniProt O15520); experiment: compounds binding fibroblast growth factor 10 – biochemical, small-molecule microarray, 635 nm fluorescence, primary screen (AID 1102); conditions: FGF10 binding, fluorescence 635 nm, higher = more signal
Fibroblast growth factor 10 (Homo sapiens), sequence (O15520 whole entry, looked up): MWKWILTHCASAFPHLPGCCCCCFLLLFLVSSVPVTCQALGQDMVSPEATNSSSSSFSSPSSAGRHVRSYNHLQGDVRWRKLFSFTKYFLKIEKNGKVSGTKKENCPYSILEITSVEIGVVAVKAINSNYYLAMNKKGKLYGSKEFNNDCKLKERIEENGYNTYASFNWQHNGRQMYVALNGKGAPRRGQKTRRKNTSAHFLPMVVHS

[6] = system: glycogen synthase kinase-3 (GSK3A per assay name; protocol says GSK3B); experiment: compounds binding glycogen synthase kinase-3 – biochemical, small-molecule microarray, 635 nm fluorescence, GSK3A, primary screen (AID 1103); conditions: fluorescence 635 nm, higher = more signal; note: the record names both GSK3A and GSK3B
[7] = molecular target: Epidermal growth factor receptor (Homo sapiens) (UniProt P00533); experiment: compounds binding epidermal growth factor receptor – biochemical, small-molecule microarray, 635 nm fluorescence, primary screen (AID 1104); conditions: EGFR binding, higher = more signal;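 note: score merges 667 nm emission intensity with spot signal to noise over triplicate slides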
Epidermal growth factor receptor (Homo sapiens), sequence (P00533 whole entry, looked up): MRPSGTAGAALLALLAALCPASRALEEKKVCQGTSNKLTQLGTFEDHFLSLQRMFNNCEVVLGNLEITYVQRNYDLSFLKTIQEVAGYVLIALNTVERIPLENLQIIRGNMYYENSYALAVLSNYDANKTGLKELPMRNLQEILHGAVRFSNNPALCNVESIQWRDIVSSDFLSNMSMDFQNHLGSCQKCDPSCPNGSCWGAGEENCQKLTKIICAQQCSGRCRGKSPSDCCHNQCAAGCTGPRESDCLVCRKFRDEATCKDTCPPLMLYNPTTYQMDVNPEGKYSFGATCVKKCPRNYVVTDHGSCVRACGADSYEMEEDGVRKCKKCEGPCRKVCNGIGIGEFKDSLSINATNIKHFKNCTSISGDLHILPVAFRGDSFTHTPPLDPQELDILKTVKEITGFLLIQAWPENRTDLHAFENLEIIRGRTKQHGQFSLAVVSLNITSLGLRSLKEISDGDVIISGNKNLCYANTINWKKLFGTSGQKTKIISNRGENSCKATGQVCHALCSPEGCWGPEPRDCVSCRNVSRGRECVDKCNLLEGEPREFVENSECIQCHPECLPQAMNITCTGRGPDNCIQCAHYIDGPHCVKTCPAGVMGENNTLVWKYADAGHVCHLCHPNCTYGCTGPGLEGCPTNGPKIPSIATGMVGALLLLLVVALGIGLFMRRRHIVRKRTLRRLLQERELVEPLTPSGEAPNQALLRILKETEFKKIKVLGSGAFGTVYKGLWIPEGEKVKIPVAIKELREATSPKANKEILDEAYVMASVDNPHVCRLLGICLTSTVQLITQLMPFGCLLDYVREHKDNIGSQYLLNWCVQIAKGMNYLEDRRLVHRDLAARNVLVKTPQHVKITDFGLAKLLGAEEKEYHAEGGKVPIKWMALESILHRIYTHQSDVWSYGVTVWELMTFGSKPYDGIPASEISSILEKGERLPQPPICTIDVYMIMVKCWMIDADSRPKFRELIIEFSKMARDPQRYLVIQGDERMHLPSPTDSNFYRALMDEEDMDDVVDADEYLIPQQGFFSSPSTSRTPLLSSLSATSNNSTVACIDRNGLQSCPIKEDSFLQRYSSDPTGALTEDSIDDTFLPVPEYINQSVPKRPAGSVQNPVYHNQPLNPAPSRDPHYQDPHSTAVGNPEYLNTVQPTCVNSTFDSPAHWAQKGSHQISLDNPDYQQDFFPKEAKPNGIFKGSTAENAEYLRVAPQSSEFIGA

[8] = molecular target: Follistatin-related protein 3 (Homo sapiens) (UniProt O95633); experiment: compounds binding follistatin-related protein 3 – biochemical, small-molecule microarray, 635 nm fluorescence, primary screen (AID 1105); conditions: FSTL3 binding, higher = more signal;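 note: score merges emission near 667 nm and signal to noise per printed spot across three slides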
Follistatin-related protein 3 (Homo sapiens), sequence (O95633 whole entry, looked up): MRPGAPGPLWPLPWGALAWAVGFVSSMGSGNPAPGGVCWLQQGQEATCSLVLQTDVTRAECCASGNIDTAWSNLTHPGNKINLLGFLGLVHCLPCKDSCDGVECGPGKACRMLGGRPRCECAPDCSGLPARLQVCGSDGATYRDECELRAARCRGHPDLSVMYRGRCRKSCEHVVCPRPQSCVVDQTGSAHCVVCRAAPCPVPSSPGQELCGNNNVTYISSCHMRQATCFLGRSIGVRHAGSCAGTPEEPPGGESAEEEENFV

[9] = molecular target: Dickkopf-related protein 1 (Homo sapiens) (UniProt O94907); experiment: small molecules binding DKK1 protein – biochemical, small-molecule microarray, 635 nm fluorescence scan, primary screen (AID 1106); conditions: higher = more signal;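 note: score merges emission near 667 nm with signal to noise over three replicate slides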
Dickkopf-related protein 1 (Homo sapiens), sequence (O94907 whole entry, looked up): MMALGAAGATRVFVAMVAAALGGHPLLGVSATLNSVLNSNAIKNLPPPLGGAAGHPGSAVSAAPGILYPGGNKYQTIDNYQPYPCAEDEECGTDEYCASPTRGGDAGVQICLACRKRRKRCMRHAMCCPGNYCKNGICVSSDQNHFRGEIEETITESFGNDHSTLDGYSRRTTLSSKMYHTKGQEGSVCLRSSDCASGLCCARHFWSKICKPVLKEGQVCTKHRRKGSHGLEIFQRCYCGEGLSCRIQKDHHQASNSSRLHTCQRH

[10] = system: Inhibin beta A chain (activin A); experiment: small molecules binding activin A – biochemical, small-molecule microarray, 635 nm fluorescence scan, primary screen (AID 1107); conditions: INHBA, higher = more signal;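 note: mouse activin A protein probed at 4.33 µg/mL on printed slides; score merges bound-protein fluorescence near 667 nm with spot signal-to-noise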
[11] = system: Human papillomavirus type 1a protein E7 (residues 44-93); experiment: small molecules binding HPV E7 44-93 – biochemical, small-molecule microarray, residues 44-93, 635 nm fluorescence, primary screen (AID 1108); conditions: fluorescence 635 nm, higher = more signal;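 note: E7 fragment applied at 1 µg/mL in TBST for 1 h at 4 C; score combines spot fluorescence with its signal to noise ratio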
[12] = hepatitis C replication reporter changes, two-sided – Huh7 cells, luciferase reporter, HCV replication inhibitor project, primary screen (AID 1109); conditions: Huh7 HCV replicon luciferase reporter, 48 h; higher = more signal;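 note: huh7 hepatoma cells harbouring a luciferase neomycin HCV replicon reporter; luciferase luminescence as measure of HCV replicon replication; test concentration not given here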
[13] = molecular target: Left-right determination factor 2 (Homo sapiens) (UniProt O00292); experiment: small molecules binding LEFTY2 protein – biochemical, small-molecule microarray, 635 nm fluorescence scan, primary screen (AID 1110); conditions: higher = more signal
Left-right determination factor 2 (Homo sapiens), sequence (O00292 whole entry, looked up): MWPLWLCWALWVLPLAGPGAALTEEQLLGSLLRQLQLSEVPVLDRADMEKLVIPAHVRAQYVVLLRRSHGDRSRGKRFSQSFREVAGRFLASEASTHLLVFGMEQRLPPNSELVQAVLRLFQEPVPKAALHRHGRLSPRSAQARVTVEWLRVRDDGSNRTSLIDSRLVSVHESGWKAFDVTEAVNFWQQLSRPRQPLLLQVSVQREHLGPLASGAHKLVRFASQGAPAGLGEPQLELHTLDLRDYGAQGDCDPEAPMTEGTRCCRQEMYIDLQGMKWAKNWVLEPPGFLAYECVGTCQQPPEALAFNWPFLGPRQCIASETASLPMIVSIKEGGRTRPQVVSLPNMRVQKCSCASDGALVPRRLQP

[14] = molecular target: Calmodulin-1 (Homo sapiens) (UniProt P0DP23); experiment: small molecules binding calmodulin-1 with EGTA – biochemical, small-molecule microarray, Cy5-labelled CALM1, profiling panel (AID 1111); conditions: Cy5-CALM1 binding fluorescence, higher = more signal;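 note: labelled calmodulin applied in Tris saline Tween buffer holding calcium plus EGTA and DTT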
[15] = molecular target: Calmodulin-1 (Homo sapiens) (UniProt P0DP23); experiment: small molecules binding Ca-loaded calmodulin-1 – biochemical, small-molecule microarray, Cy5-labelled CALM1, plus calcium, artefact control for SMM control-protein annotation, profiling panel (AID 1112); conditions: Cy5-CALM1 binding fluorescence, higher = more signal;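 note: score merges spot fluorescence with signal to noise from triplicate slides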
[16] = probe aWnt5a binding to arrayed compounds – biochemical, biotinylated probe, 635/667 nm fluorescence, primary screen (AID 1113); conditions: small-molecule microarray, higher = more signal;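 note: score merges 667 nm fluorescence intensity with signal-to-noise per printed feature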
[17] = probe aShh binding to arrayed compounds – biochemical, biotinylated probe, 635/667 nm fluorescence, primary screen (AID 1114); conditions: small-molecule microarray, higher = more signal;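 note: probe is biotin-labelled aShh protein from a stem cell growth factor screen; measures binding of labelled protein to compounds printed on the slide; score merges feature fluorescence at 667 nm with signal-to-noise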
[18] = probe aNog binding to arrayed compounds – biochemical, biotinylated probe, 635/667 nm fluorescence, primary screen (AID 1115); conditions: small-molecule microarray, higher = more signal;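 note: probe is biotinylated aNog protein used at 0.15 µg/mL for 1 h at 4 C; z-score combines 667 nm fluorescence of each spot with its signal to noise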
[19] = molecular target: Torsin-1A-interacting protein 1 (Homo sapiens) (UniProt Q5JTV8); experiment: compound microarray binding of lysate hLAP1 – cell lysate, small-molecule microarray, COS7 lysate, 635/667 nm fluorescence, primary screen (AID 1116); conditions: 635 nm fluorescence, higher = more signal
Torsin-1A-interacting protein 1 (Homo sapiens), sequence (Q5JTV8 whole entry, looked up): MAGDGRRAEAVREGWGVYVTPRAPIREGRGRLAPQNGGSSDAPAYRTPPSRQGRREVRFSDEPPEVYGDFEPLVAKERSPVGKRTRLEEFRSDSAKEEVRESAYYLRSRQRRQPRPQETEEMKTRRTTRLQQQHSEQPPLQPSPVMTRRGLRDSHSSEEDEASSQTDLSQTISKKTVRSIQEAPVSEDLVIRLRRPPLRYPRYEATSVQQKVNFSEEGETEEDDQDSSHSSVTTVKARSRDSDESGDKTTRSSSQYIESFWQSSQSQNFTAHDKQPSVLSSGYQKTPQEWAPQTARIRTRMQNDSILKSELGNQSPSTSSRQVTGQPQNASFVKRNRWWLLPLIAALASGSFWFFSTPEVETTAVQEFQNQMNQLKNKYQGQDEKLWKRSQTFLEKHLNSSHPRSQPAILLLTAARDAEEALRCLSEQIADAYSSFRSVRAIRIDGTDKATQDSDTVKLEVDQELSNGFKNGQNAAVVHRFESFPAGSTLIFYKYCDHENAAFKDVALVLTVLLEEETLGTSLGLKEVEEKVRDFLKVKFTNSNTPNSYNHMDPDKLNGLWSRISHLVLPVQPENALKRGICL

[20] = molecular target: Alpha-bungarotoxin (Bungarus multicinctus) (UniProt P60615); experiment: compounds binding labelled alpha-BTX control protein – biochemical, small-molecule microarray, Alexa647 label, 635/667 nm fluorescence, artefact control for SMM control protein annotation, profiling panel (AID 1117); conditions: alpha-BTX-A647 binding fluorescence, higher = more signal
Alpha-bungarotoxin (Bungarus multicinctus), sequence (P60615 whole entry, looked up): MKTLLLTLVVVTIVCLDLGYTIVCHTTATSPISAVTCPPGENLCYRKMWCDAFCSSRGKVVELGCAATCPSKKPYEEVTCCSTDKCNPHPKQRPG

Compound	composite z-score [1]	composite z-score [2]	composite z-score [3]	z-score [4]	composite z-score [5]	composite z-score [6]	composite z-score [7]	composite z-score [8]	composite z-score [9]	composite z-score [10]	composite z-score [11]	z-score [12]	composite z-score [13]	composite z-score [14]	composite z-score [15]	composite z-score [16]	composite z-score [17]	composite z-score [18]	composite z-score [19]	composite z-score [20]
CCOC1=C2C(c3ccc(C)cc3)N(S(=O)(=O)c3ccc(C)cc3)CC2n2c(=O)n(-c3ccccc3)c(=O)n2C1 (stereo not given)	0.818	0.579	0.5	-0.0374 (inactive)	1.04	1.29	0.559	1.26	0.424	0.329	1.32	-1.1	0.584	0.683	-0.332	0.0244	-0.0866	0.664	0.582	1.42
C=CCNC(=O)[C@H]1[C@@H]2C(=O)O[C@@H](c3ccccc3)[C@@H](c3ccccc3)N2[C@@H](c2ccc(O)cc2)[C@]12C(=O)Nc1ccc(C#Cc3ccc(OC)cc3)cc12	1.53	0.257	0.536	0.338 (inactive)	0.782	1.23	0.728	1.21	0.94	-0.13	0.758	-2.06	0.884	0.664	-0.367	-0.219	0.278	0.409	1.31	0.196
CN1C(=O)C2C=CC(C(O)C=Cc3ccc([N+](=O)[O-])cc3)N(N3CCCCC3)C2C1=O (stereo not given)	1.38	1.6	1.34	1.47 (inactive)	0.928	1.28	0.726	1.1	0.256	1.35	0.974	0.789	0.443	2.44	0.925	0.613	0.926	1.66	0.856	2.07
O=C1C2C=CC(C(O)C3CC=CCC3)N(n3cnnc3)C2C(=O)N1Cc1ccccc1 (stereo not given)	0.213	-0.3	0.348	0.276 (inactive)	-0.644	-0.406	-1.64	-1	-0.746	0.672	-0.318	-0.151	-0.49	-0.292	-0.92	-0.154	0.0684	0.336	0.752	0.365
C=C(CCCC)/C(=C/C[C@H](OC(C)=O)c1ccc(CO)o1)c1cc(C(=O)OC)ccc1OC	1.43	-0.0797	-0.438	-0.27 (inactive)	1.25	0.469	-0.102	1.25	0.291	0.638	1.4	-1.58	0.305	0.184	-0.592	-0.101	0.0639	0.116	0.599	1.44
C=CC[C@@]1(C(N)=O)N=C(c2ccc(OCCCO)cc2)O[C@@H]1c1ccccc1N=[N+]=[N-]	1.61	1.36	1.14	-0.0133 (inactive)	0.63	0.649	0.0347	0.0562	1.16	1.38	-0.42	1.51	0.362	-0.151	-0.471	0.0825	-0.148	1.1	2.04	0.673
CCCC[C@@H]1C[C@H]1[C@@H](NC(=O)c1ccccc1)c1ccccc1	-0.563	0.599	0.781	0.308 (inactive)	-0.232	-0.949	-0.151	0.227	-0.256	0.582	0.305	-0.978	-0.137	-0.0221	0.635	0.298	0.121	2.11	-0.192	0.012
C=C(C(=O)CC[C@@H](OC(=O)c1cccnc1)c1ccc(OCCO)cc1)C(C)C	0.603	-0.312	-0.188	-0.255 (inactive)	0.922	0.154	-0.255	0.802	0.906	0.223	0.16	-4.49	0.286	-0.277	-1.85	-0.0145	-0.0035	-0.0863	2.09	0.46
COCCOC(=O)N1C(=O)[C@@]2(c3cc(C#CCC(C(=O)OC)C(=O)OC)ccc31)[C@H](c1ccc(OCCO)cc1)N1[C@H](c3ccccc3)[C@H](c3ccccc3)OC(=O)[C@H]1[C@@H]2C(=O)NC[C@H](O)c1ccccc1	1.52	-0.405	-0.189	0.0782 (inactive)	1.5	1.3	0.586	1.29	0.356	0.094	0.958	-1.71	0.59	1.09	-0.518	-0.17	-0.291	-0.202	0.402	1.18
C=CCC(OC(C)=O)[C@@H]1[C@@H](N(Cc2cc3ccccc3o2)C(=O)c2cccc3ccccc23)c2cc(OCCCO)ccc2N1C(=O)Cc1ccc(OC)cc1 (stereo not given in full)	0.495	0.136	0.0527	-1.04 (inactive)	0.568	0.12	0.24	0.579	0.429	1.2	-0.0348	-0.431	0.443	-0.158	0.344	-0.0816	-0.0146	0.328	0.153	0.608
C=CCNC(=O)[C@@H]1[C@H]2C(=O)O[C@H](c3ccccc3)[C@H](c3ccccc3)N2[C@H](c2ccccc2OCCO)[C@@]12C(=O)N(C(=O)OCCOC)c1ccc(C#CCC(C(=O)OC)C(=O)OC)cc12	1.89	2	1.09	-0.235 (inactive)	1.43	1.31	1.25	1.5	1.34	1.33	1.12	-2.59	1.47	2.23	1.01	0.826	2.18	2.79	2.74	3.06
NC(=O)[C@]1(Cc2ccccc2)N=C(c2ccc(OCCCO)cc2)O[C@@H]1c1ccccc1	0.647	1.2	0.751	-0.072 (inactive)	0.61	0.0914	-0.722	-0.144	-0.109	0.558	1.33	-0.772	-1.02	1.35	0.744	-0.0398	0.409	1.42	1.51	1.23
